Out of some 310,000 compounds screened, about 14,000 (4.5%) showed an effect of 50% or more. Effects have a minus sign here. The entries come from a sample that favours strong results as a whole.
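Further: peak tail current of the secondary pulse compared with the same well before compound.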

Chain of human ether-à-go-go-related gene (hERG) potassium channel (Q12809 whole entry, looked up): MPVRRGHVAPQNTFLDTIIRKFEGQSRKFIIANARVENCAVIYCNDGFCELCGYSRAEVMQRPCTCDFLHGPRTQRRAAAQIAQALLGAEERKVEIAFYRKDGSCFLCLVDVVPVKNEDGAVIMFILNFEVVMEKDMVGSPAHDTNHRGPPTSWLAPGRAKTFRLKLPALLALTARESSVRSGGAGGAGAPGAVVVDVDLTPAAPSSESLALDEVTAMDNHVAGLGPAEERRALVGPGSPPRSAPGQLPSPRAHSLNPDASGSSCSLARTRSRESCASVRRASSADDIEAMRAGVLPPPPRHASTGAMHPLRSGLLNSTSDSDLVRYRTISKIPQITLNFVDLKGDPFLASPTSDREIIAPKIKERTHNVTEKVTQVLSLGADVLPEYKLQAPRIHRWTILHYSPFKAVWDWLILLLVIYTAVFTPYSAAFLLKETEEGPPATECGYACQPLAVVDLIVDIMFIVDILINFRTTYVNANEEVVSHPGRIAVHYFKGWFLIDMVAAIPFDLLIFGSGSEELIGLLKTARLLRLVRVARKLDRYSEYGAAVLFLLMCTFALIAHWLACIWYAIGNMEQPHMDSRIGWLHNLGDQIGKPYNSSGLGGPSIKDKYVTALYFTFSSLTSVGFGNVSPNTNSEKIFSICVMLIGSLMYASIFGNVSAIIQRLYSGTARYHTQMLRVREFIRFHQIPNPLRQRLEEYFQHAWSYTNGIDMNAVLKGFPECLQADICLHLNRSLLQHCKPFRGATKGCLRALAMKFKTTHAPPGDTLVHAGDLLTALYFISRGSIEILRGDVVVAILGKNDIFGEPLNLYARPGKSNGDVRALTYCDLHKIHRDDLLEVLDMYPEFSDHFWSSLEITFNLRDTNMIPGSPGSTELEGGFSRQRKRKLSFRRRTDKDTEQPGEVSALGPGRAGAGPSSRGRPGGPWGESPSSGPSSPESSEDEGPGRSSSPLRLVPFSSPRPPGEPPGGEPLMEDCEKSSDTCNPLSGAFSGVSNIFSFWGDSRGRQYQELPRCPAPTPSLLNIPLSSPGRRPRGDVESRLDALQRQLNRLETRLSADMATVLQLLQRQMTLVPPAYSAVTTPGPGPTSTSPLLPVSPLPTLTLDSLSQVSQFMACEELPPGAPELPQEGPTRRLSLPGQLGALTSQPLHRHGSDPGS

The assay concerns the target human ether-à-go-go-related gene (hERG) potassium channel (human, UniProt Q12809). In words: primary screen, population patch clamp on CHO cells stably expressing hERG; higher = less effect of the substance.
As for `Cn1c(=O)c2c(nc(OCc3ccccc3)n2C)n(C)c1=O`, the “hERG current change (%, negative = inhibition) at 10uM” value amounted to 4.72%.
The figure for `O=C(NC1CCCCC1)C1CC(=O)N(CCc2ccccc2)C1` (stereo not shown) is -7.01%; for `C1CN(CCN2CCOCC2)CCN1` it is 21%.
For `O=c1[nH]c(CN2CCN(S(=O)(=O)/C=C/c3ccccc3)CC2)nc2cc(Cl)ccc12`, the “hERG current change (%, negative = inhibition) at 10uM” value is listed as -65.8%.
For `CC(Sc1nnnn1-c1ccc(O)cc1)C(=O)NC1CCCCC1C` (stereo not shown), the “hERG current change (%, negative = inhibition) at 10uM” value is -9.23%.
As to `CCCCOC(=O)NS(=O)(=O)c1sc(CC(C)C)cc1-c1ccc(Cn2c(CC)nc3c(C)cc(C)nc32)cc1`, the “hERG current change (%, negative = inhibition) at 10uM” value is reported as 5.9%.
On to `Cn1c(SCc2ccc([N+](=O)[O-])cc2)nnc1-c1ccncc1`, for which the “hERG current change (%, negative = inhibition) at 10uM” value is listed as -52%.
The figure for `Cc1ccc(NS(=O)(=O)c2ccc3c(c2)c(=O)n(C)c(=O)n3C)cc1F` is -15.5%.
For `Cc1cc(N2C(=O)c3ccccc3C2=O)n(C)n1`, the “hERG current change (%, negative = inhibition) at 10uM” value was 9.7%.
In the case of `O=C(NCc1ccccc1)c1ccc2nc(-c3ccco3)c(-c3ccco3)nc2c1` it was -10.7%.
On to `Cc1c(NC(=O)C2CC(c3c(F)cccc3Cl)=NO2)c(=O)n(-c2ccccc2)n1C` (stereo not shown), for which the “hERG current change (%, negative = inhibition) at 10uM” value was found to be 14.7%.
On to `CCN(CC)c1nc(N2CCN(CCO)CC2)nc2ccccc12.Cl`, for which the “hERG current change (%, negative = inhibition) at 10uM” value is listed as -27.8%.
Consider `Cc1nn(Cc2ccccc2Cl)c2sc(C(=O)NCCCn3ccnc3)cc12`, for which the “hERG current change (%, negative = inhibition) at 10uM” value was -82.6%.
With `O=c1nc2ccccc2c(NS(=O)(=O)c2ccccc2)n1-c1ccccc1`, the “hERG current change (%, negative = inhibition) at 10uM” value is recorded as 2.7%.
Regarding `CCOC(=O)CSc1ccc2nnc(-c3ccccc3)n2n1`, the “hERG current change (%, negative = inhibition) at 10uM” value was -39.3%.
`CCc1ccccc1NC(=S)N(CCN(C)C)C(C)c1ccccn1` (stereo not shown): the “hERG current change (%, negative = inhibition) at 10uM” value was -30.8%.
In the case of `CCOC(=O)c1csc(N)c1-c1ccc([N+](=O)[O-])cc1`, the “hERG current change (%, negative = inhibition) at 10uM” value is 6.52%.
`S=c1[nH]ncn1/N=C/c1ccc(N2CCOCC2)cc1`: the “hERG current change (%, negative = inhibition) at 10uM” value was found to be 14.9%.
Turning to `Cc1c(Cl)cccc1-c1ccc(C(=O)N2CCN(c3ccc([N+](=O)[O-])cc3)CC2)o1`, the “hERG current change (%, negative = inhibition) at 10uM” value was -14%.
The figure for `Cc1cccc(-c2nc(Nc3cccc(O)c3)c3ccccc3n2)c1` is 21.8%; for `CC(C)(C)c1ccc(C(=O)NCc2cccnc2)cc1` it is -2.42%; for `Nc1nc(SC2c3cccc4cccc(c34)C2NS(=O)(=O)c2ccccc2)n[nH]1` (stereo not shown) it is 5.88%.
Consider `CCN(CC(=O)Nc1ccc(OC)cc1)CC(=O)Nc1cccc(C#N)c1`, for which the “hERG current change (%, negative = inhibition) at 10uM” value is listed as 0.389%.
Consider `Cc1ccc(C(=O)NNC(=O)COc2ccc(Cl)cc2C)o1`, for which the “hERG current change (%, negative = inhibition) at 10uM” value is given as -57.6%.
Regarding `N=C1/C(=C\c2ccc(-c3cccc(C(=O)O)c3)o2)C(=O)N=C2SC=C(c3ccccc3)N12`, the “hERG current change (%, negative = inhibition) at 10uM” value is on record as 0.469%.
For the compound `COc1ccc(-n2c(C)cc(C(=O)COC(=O)c3cc(NC(=O)c4cccs4)c(OC)c(OC)c3)c2C)cc1`, the “hERG current change (%, negative = inhibition) at 10uM” value is 6.03%.
Turning to `COc1cccc(OC)c1OCC(O)CN1CCN(c2ccccc2)CC1.Cl` (stereo not shown), the “hERG current change (%, negative = inhibition) at 10uM” value is -33.3%.
On to `CCN(CC)C(=O)N1CCN(C)CC1.O=C(O)CC(O)(CC(=O)O)C(=O)O`, for which the “hERG current change (%, negative = inhibition) at 10uM” value is reported as 23.2%.
Regarding `CC1CCCC(C)N1CCCNC(=O)c1csc2c1CCCCC2` (stereo not shown), the “hERG current change (%, negative = inhibition) at 10uM” value is recorded as -49.3%.
As for `O=C(Nc1ccccc1)N1CCCN(Cc2ccccc2F)C1`, the “hERG current change (%, negative = inhibition) at 10uM” value is -8.48%.
As to `CSCCC(=O)N1CCC(n2nccc2NC(=O)CCCc2ccccc2)CC1`, the “hERG current change (%, negative = inhibition) at 10uM” value amounted to -5.8%.
For `Cc1cc(CNC(=O)COc2ccc(C)c(C)c2)c2ccccc2n1`, the “hERG current change (%, negative = inhibition) at 10uM” value is given as 2.15%.
For the compound `Cc1c(C(=O)NC2CCN(Cc3ccccc3)C2)oc2ccc(Br)cc12` (stereo not shown), the “hERG current change (%, negative = inhibition) at 10uM” value is recorded as -61.8%.
Turning to `Cc1ccc(-c2nc(CNC(=O)c3ccco3)cs2)cc1`, the “hERG current change (%, negative = inhibition) at 10uM” value is on record as -13.6%.
The figure for `CCOC(=O)c1cc(CC)sc1NC(=O)CN1CCN(C(=O)C2CCCO2)CC1` (stereo not shown) is -65.9%; for `CCOc1ccc(CCNC(=O)C2CCN(S(=O)(=O)N3CC(C)CC(C)C3)CC2)cc1OCC` (stereo not shown) it is 20.7%; for `CCOc1ccc(C(=O)OCC(=O)NCCNC(=O)COC(=O)c2ccc(OCC)cc2)cc1` it is 13.8%.
For `CC1CC(OCC(O)CN2CCN(Cc3ccccc3)CC2)CC(C)(C)C1.Cl` (stereo not shown), the “hERG current change (%, negative = inhibition) at 10uM” value is -43.5%.
In the case of `CC(C)CNC(=O)CC(=O)NN=C1CCCC1` it was 19.5%; in that of `Cc1cccc(OCC(O)CN2CCN(C3CCCCC3)CC2)c1.Cl` (stereo not shown), -50.3%; in that of `O=C(N/N=C/c1cccnc1)c1cc(Br)ccc1O`, 30.5%.
Regarding `O=C(CSc1ncn[nH]1)N1CCN(c2nnc(-c3ccccc3)c3ccccc23)CC1`, the “hERG current change (%, negative = inhibition) at 10uM” value was determined as -0.967%.
Take `O=C(N/C(=C/C=C\c1ccccc1)C(=O)N1CCOCC1)c1ccc(Br)cc1`: the “hERG current change (%, negative = inhibition) at 10uM” value was -64.1%.
On to `CCOc1nc(NCCN2CCOCC2)nc(Nc2ccc([N+](=O)[O-])cc2)n1`, for which the “hERG current change (%, negative = inhibition) at 10uM” value was -93.1%.
Consider `O=C(NCC1CCCO1)c1ccc2c(=O)n(Cc3ccco3)c(SCC(=O)N3CCCC3)nc2c1` (stereo not shown), for which the “hERG current change (%, negative = inhibition) at 10uM” value is -79.3%.
With `O=C(NCCN1C(=O)S/C(=C\c2ccc(Cl)c(Cl)c2)C1=O)C1COc2ccccc2O1` (stereo not shown), the “hERG current change (%, negative = inhibition) at 10uM” value came out at -9.28%.

The record behind these values is PMC4336329 (PLoS ONE, 2015).
